# Laboratory results: PubChem BioAssay (EPA / NIEHS)
# Inconclusive results are not listed. The source made the active and inactive calls. The calls were made as follows: active = hit-call score of the fitted dose curve at least 0.9, where 1 is the maximum; inconclusive = response in the unintended direction; inactive = score below 0.9.
# What was measured:
# [1] = molecular target: human Mitogen- and Stress-activated Protein Kinase-1 (Msk1), RPS6KA5 (gene 9252) (UniProt O75582); assay: NVS_ENZ_hMsk1: NovaScreen (NVS) Enzymatic Assay for human Mitogen- and Stress-activated Protein Kinase-1 (Msk1) (AID 2283187)
# How it was run: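 Recombinant kinase with fluorescent substrate; product separated by electrophoretic mobility shift, read 1 h after dosing. Screened in duplicate at 25 uM; hits (e.g. ≥30% inhibition) tested in concentration–response up to 50 uM. DMSO baseline.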
# [2] = molecular target: human Phosphodiesterase 4A1 (PDE4A1), PDE4A (gene 5141) (UniProt P27815); assay: NVS_ENZ_hPDE4A1: NovaScreen (NVS) Enzymatic Assay for human Phosphodiesterase 4A1 (PDE4A1) (AID 2283191)
# How it was run: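 Cell-free recombinant human PDE4A1 with fluorescent substrate; product separated by electrophoretic mobility shift, 1 h. Screened at 25 uM, then up to 50 uM in concentration-response; loss of signal fitted against DMSO.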
# [3] = molecular target: human Phosphodiesterase 5 (PDE5), PDE5A (gene 8654) (UniProt O76074); assay: NVS_ENZ_hPDE5: NovaScreen (NVS) Enzymatic Assay for human Phosphodiesterase 5 (PDE5) (AID 2283194)
# How it was run: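 Recombinant human PDE5 with specific substrate, read 1 h after dosing by fluorescence with electrophoretic mobility-shift separation of substrate and product. Initial single-concentration duplicate screen at 25 uM, actives followed in concentration series; loss of activity versus DMSO.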
# [4] = molecular target: Serine/threonine-protein phosphatase PP1-alpha catalytic subunit (Homo sapiens) (UniProt P62136); assay: NVS_ENZ_hPPP1CA: NovaScreen (NVS) Enzymatic Assay for human Protein Phosphatase 1 Aatalytic subunit Alpha (PPP1CA) (AID 2283200)
# How it was run: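 Recombinant enzyme activity read by fluorescence with electrophoretic mobility shift separating substrate from product, 1.33 h after dosing; loss of signal vs DMSO baseline. Primary screen in duplicate at 25 uM; actives retested in concentration-response up to 50 uM.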
# [5] = molecular target: human Protein Tyrosine Phosphatase Non-receptor Type 1 (PTPN1), PTPN1 (gene 5770) (UniProt P18031); assay: NVS_ENZ_hPTPN1: NovaScreen (NVS) Enzymatic Assay for human Protein Tyrosine Phosphatase Non-receptor Type 1 (PTPN1) (AID 2283201)
# How it was run: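 Cell-free fluorogenic-substrate activity assay on recombinant enzyme, read 1.33 h after dosing by fluorescence and electrophoretic mobility shift; loss of signal vs DMSO baseline. Primary screen in duplicate at 25 uM, hits then run in concentration-response up to 50 uM.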
# [6] = molecular target: Tyrosine-protein phosphatase non-receptor type 11 (Homo sapiens) (UniProt Q06124); assay: NVS_ENZ_hPTPN11: NovaScreen (NVS) Enzymatic Assay for human Protein Tyrosine Phosphatase Non-receptor Type 11 (PTPN11) (AID 2283202)
# How it was run: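 Recombinant human PTPN11 activity on a fluorescent substrate, with substrate/product separated by electrophoretic mobility shift; read 0.5 h after dosing, loss of signal vs DMSO. Duplicate 25 uM screen, then concentration-response up to 50 uM.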
# [7] = molecular target: Tyrosine-protein phosphatase non-receptor type 13 (Homo sapiens) (UniProt Q12923); assay: NVS_ENZ_hPTPN13: NovaScreen (NVS) Enzymatic Assay for human Protein Tyrosine Phosphatase Non-receptor Type 13 (PTPN13) (AID 2283205)
# How it was run: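 Cell-free assay of recombinant human PTPN13 with a fluorescent substrate, product separated by electrophoretic mobility shift and read 0.5 h after dosing. Primary screen at 25 uM in duplicate, then concentration-response up to 50 uM. Loss of signal fitted against DMSO.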
# [8] = molecular target: Tyrosine-protein phosphatase non-receptor type 14 (Homo sapiens) (UniProt Q15678); assay: NVS_ENZ_hPTPN14: NovaScreen (NVS) Enzymatic Assay for human Protein Tyrosine Phosphatase Non-receptor Type 14 (PTPN14) (AID 2283206)
# How it was run: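 Cell-free recombinant human PTPN14 with fluorescent substrate, read 0.5 h after dosing by fluorescence and electrophoretic mobility shift separating substrate from product. Primary screen at 25 uM in duplicate; hits run to 50 uM maximum; loss of signal versus DMSO.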
# [9] = molecular target: human Protein Tyrosine Phosphatase Non-receptor Type 9 (PTPN9), PTPN9 (gene 5780) (UniProt P43378); assay: NVS_ENZ_hPTPN9: NovaScreen (NVS) Enzymatic Assay for human Protein Tyrosine Phosphatase Non-receptor Type 9 (PTPN9) (AID 2283209)
# How it was run: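 Sf9-expressed enzyme in a cell-free assay, fluorescence read 1.33 h after dosing with mobility-shift separation of substrate and product. Tested at 25 uM in duplicate, then up to 50 uM; signal loss versus DMSO.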
# [10] = molecular target: human Protein Tyrosine Phosphatase Receptor Type F (PTPRF), PTPRF (gene 5792) (UniProt P10586); assay: NVS_ENZ_hPTPRF: NovaScreen (NVS) Enzymatic Assay for human Protein Tyrosine Phosphatase Receptor Type F (PTPRF) (AID 2283213)
# How it was run: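 Cell-free fluorescence enzyme assay with recombinant protein and substrate; product separated by electrophoretic mobility shift. Read 1 h after dosing, single 25 uM duplicate screen, then concentration-response up to 50 uM; loss of signal vs DMSO.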
# [11] = molecular target: human Protein Tyrosine Phosphatase Receptor Type B (PTPRB), PTPRB (gene 5787) (UniProt P23467); assay: NVS_ENZ_hPTPRB: NovaScreen (NVS) Enzymatic Assay for human Protein Tyrosine Phosphatase Receptor Type B (PTPRB) (AID 2283211)
# How it was run: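 Recombinant human PTPRB with a fluorescent substrate, product separated by electrophoretic mobility shift; read 1 h after dosing. Primary screen in duplicate at 25 uM; actives then retested in concentration series; loss of signal versus DMSO.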
# [12] = molecular target: human Matrix Metalloproteinase-9 (MMP9), MMP9 (gene 4318) (UniProt P14780); assay: NVS_ENZ_hMMP9: NovaScreen (NVS) Enzymatic Assay for human Matrix Metalloproteinase-9 (MMP9) (AID 2283190);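 also: cell-free recombinant MMP9 protease activity read by fluorescent substrate signal; active means inhibition seen as loss of fluorescence signal versus DMSO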
# How it was run: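 Cell-free fluorescence-intensity enzyme activity assay using extracted protein, read 1 h after dosing. Loss of signal versus DMSO baseline indicates inhibition; primary screen in duplicate at 25 uM, actives followed up in concentration series.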
# [13] = molecular target: cAMP-dependent protein kinase catalytic subunit alpha (Homo sapiens) (UniProt P17612); assay: NVS_ENZ_hPKA: NovaScreen (NVS) Enzymatic Assay for human Protein Kinase A (PKA) (AID 2283192)
# How it was run: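 Recombinant human PKA with specific fluorescent substrate, product separated by electrophoretic mobility shift, read 1 h after dosing. Primary screen at 25 uM in duplicate; actives then run in concentration-response up to 50 uM, activity relative to DMSO.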
# [14] = molecular target: human Phosphodiesterase 10 (PDE10), PDE10A (gene 10846) (UniProt Q9Y233); assay: NVS_ENZ_hPDE10: NovaScreen (NVS) Enzymatic Assay for human Phosphodiesterase 10 (PDE10) (AID 2283195)
# How it was run: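 Fluorescence/mobility-shift readout of PDE10A enzyme activity, taken 1 h post-dosing. Primary screen in duplicate at 25 uM; actives (e.g. ≥30% inhibition) retested as singleton concentration-response, top concentration 50 uM.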
# [15] = molecular target: human Phosphoinositide 3-kinase alpha (PI3Ka), PIK3CA (gene 5290) (UniProt P42336); assay: NVS_ENZ_hPI3Ka: NovaScreen (NVS) Enzymatic Assay for human Phosphoinositide 3-kinase alpha (PI3Ka) (AID 2283196)
# How it was run: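 Enzyme activity as fluorescence after mobility-shift separation of substrate and product, 1 h reaction, recombinant human PI3Kα; concentration-response to 50 uM max for chemicals passing a 25 uM duplicate screen.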
# [16] = molecular target: Tyrosine-protein phosphatase non-receptor type 12 (Homo sapiens) (UniProt Q05209); assay: NVS_ENZ_hPTPN12: NovaScreen (NVS) Enzymatic Assay for human Protein Tyrosine Phosphatase Non-receptor Type 12 (PTPN12) (AID 2283204)
# How it was run: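 Single-concentration duplicates (25 uM) preceded singleton concentration-response up to 50 uM for chemicals passing threshold. Cell-free recombinant PTPN12 activity was read 1.33 h after dosing via fluorescence after mobility-shift separation; loss of signal versus DMSO.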
# [17] = molecular target: human Protein Tyrosine Phosphatase Non-receptor Type 4 (PTPN4), PTPN4 (gene 5775) (UniProt P29074); assay: NVS_ENZ_hPTPN4: NovaScreen (NVS) Enzymatic Assay for human Protein Tyrosine Phosphatase Non-receptor Type 4 (PTPN4) (AID 2283208)
# How it was run: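 Cell-free assay of PTPN4 expressed in Sf9 cells, using a fluorescent substrate with product separated by mobility shift; read 1.33 h after dosing. Single-point screen at 25 uM, then concentration-response up to 50 uM. Loss of signal relative to DMSO.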
# [18] = molecular target: human Protein Tyrosine Phosphatase Non-receptor Type 6 (PTPN6), PTPN6 (gene 5777) (UniProt P29350); assay: NVS_ENZ_hPTPN6: NovaScreen (NVS) Enzymatic Assay for human Protein Tyrosine Phosphatase Non-receptor Type 6 (PTPN6) (AID 2283210)
# How it was run: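 Cell-free assay with recombinant PTPN6 expressed in SF9 cells, fluorescent substrate, product separated from substrate by electrophoretic mobility shift; read 1.33 hours after dosing. Primary screen in duplicate at 25 uM, actives retested in concentration series; DMSO baseline.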
# [19] = molecular target: human Matrix Metalloproteinase-3 (MMP3), MMP3 (gene 4314) (UniProt P08254); assay: NVS_ENZ_hMMP3: NovaScreen (NVS) Enzymatic Assay for human Matrix Metalloproteinase-3 (MMP3) (AID 2283185)
# How it was run: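 Cell-free recombinant human MMP3 activity, fluorescence intensity read 1 h after dosing. Primary screen duplicate at 25 uM, actives retested in concentration series; loss of signal vs DMSO baseline.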
# [20] = molecular target: human Protein Phosphatase, Mg2+/Mn2+ Dependent 1A (PPM1A), PPM1A (gene 5494) (UniProt P35813); assay: NVS_ENZ_hPPM1A: NovaScreen (NVS) Enzymatic Assay for human Protein Phosphatase, Mg2+/Mn2+ Dependent 1A (PPM1A) (AID 2283198)
# How it was run: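 Cell-free recombinant PPM1A phosphatase assay with fluorescent substrate, read 1 h after dosing by electrophoretic mobility shift. Chemicals screened in duplicate at 25 uM, then in concentration-response up to 50 uM; loss of activity versus DMSO.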
# Chain of human Phosphoinositide 3-kinase alpha (PI3Ka), PIK3CA (gene 5290) (P42336 whole entry, looked up): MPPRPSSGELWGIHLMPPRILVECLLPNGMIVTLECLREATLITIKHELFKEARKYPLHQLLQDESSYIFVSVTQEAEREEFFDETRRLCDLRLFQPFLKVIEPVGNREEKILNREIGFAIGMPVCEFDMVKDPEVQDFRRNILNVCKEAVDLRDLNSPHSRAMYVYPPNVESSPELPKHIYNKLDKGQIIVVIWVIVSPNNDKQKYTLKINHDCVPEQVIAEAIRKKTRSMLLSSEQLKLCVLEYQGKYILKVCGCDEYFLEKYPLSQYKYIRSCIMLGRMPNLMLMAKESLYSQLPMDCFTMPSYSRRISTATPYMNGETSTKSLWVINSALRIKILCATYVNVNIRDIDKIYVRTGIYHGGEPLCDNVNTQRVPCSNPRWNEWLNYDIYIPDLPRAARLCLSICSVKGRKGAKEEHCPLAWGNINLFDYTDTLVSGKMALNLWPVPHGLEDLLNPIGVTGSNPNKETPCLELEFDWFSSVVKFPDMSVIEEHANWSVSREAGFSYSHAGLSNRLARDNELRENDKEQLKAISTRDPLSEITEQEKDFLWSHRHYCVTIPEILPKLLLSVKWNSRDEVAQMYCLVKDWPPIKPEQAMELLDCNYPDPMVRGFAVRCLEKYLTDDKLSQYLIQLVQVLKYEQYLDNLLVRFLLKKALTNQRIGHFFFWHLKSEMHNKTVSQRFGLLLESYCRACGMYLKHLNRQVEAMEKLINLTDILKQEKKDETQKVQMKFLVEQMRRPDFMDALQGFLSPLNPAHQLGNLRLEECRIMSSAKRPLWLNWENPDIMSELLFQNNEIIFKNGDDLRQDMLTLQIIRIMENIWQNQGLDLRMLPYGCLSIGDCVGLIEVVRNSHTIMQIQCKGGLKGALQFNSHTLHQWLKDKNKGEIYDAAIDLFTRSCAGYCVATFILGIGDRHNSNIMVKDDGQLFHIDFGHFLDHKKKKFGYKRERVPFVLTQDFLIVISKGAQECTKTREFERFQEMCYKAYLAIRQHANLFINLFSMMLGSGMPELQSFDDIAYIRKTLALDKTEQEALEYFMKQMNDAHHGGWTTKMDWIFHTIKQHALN
# Chain of human Phosphodiesterase 4A1 (PDE4A1), PDE4A (gene 5141) (P27815 whole entry, looked up): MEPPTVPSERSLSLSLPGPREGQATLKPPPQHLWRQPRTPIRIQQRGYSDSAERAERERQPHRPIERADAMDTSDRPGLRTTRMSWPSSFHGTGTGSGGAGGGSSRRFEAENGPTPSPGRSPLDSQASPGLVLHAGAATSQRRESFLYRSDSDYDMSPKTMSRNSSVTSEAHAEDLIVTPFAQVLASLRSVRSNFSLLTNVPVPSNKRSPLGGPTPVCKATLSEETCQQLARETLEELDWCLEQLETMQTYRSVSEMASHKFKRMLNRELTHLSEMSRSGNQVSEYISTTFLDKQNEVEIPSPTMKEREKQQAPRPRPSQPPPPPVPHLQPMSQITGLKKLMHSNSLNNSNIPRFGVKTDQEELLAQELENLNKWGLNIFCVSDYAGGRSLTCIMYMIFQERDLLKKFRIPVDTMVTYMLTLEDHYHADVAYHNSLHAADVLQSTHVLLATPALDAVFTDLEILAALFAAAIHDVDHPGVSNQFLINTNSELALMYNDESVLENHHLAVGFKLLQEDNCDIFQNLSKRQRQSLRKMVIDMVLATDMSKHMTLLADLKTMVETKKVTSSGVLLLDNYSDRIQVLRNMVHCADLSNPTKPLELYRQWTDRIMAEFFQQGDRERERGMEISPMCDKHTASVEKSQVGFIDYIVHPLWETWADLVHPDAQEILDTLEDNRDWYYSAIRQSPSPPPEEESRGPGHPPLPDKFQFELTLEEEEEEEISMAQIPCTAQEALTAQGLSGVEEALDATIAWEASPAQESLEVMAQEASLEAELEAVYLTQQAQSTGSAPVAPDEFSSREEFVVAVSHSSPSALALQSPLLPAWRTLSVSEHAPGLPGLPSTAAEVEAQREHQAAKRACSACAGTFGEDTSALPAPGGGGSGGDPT
# Chain of human Matrix Metalloproteinase-9 (MMP9), MMP9 (gene 4318) (P14780 whole entry, looked up): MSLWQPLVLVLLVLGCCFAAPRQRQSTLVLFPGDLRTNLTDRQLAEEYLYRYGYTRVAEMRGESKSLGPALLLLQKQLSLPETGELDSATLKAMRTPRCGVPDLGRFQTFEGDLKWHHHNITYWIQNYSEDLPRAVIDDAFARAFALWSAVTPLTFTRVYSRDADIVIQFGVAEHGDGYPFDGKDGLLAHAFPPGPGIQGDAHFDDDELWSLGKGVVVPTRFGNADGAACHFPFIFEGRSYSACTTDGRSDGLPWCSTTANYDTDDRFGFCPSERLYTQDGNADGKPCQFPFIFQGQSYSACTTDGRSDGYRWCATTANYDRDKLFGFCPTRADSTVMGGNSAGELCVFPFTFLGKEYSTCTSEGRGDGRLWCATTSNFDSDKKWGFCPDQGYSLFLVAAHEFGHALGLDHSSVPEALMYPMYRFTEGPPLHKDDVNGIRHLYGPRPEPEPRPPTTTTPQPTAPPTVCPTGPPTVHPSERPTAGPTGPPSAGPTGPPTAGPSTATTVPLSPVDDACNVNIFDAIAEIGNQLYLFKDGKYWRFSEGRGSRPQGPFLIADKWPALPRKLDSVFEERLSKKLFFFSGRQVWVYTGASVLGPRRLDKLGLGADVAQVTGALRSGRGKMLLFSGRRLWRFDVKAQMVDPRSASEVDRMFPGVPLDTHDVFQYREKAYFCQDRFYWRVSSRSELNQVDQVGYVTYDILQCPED
# Chain of human Matrix Metalloproteinase-3 (MMP3), MMP3 (gene 4314) (P08254 whole entry, looked up): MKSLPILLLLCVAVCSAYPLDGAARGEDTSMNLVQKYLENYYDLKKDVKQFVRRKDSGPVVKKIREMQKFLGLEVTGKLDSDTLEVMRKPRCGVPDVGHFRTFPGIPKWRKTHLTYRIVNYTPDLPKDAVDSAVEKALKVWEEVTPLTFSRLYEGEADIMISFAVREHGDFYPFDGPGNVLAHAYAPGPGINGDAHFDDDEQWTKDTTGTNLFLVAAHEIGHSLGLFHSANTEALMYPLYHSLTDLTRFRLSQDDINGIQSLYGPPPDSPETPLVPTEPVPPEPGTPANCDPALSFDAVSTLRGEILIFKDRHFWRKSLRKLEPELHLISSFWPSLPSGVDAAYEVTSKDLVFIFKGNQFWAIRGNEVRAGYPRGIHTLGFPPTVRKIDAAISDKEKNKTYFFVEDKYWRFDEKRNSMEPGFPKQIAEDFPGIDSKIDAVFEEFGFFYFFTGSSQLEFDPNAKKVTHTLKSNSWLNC
# Chain of human Mitogen- and Stress-activated Protein Kinase-1 (Msk1), RPS6KA5 (gene 9252) (O75582 whole entry, looked up): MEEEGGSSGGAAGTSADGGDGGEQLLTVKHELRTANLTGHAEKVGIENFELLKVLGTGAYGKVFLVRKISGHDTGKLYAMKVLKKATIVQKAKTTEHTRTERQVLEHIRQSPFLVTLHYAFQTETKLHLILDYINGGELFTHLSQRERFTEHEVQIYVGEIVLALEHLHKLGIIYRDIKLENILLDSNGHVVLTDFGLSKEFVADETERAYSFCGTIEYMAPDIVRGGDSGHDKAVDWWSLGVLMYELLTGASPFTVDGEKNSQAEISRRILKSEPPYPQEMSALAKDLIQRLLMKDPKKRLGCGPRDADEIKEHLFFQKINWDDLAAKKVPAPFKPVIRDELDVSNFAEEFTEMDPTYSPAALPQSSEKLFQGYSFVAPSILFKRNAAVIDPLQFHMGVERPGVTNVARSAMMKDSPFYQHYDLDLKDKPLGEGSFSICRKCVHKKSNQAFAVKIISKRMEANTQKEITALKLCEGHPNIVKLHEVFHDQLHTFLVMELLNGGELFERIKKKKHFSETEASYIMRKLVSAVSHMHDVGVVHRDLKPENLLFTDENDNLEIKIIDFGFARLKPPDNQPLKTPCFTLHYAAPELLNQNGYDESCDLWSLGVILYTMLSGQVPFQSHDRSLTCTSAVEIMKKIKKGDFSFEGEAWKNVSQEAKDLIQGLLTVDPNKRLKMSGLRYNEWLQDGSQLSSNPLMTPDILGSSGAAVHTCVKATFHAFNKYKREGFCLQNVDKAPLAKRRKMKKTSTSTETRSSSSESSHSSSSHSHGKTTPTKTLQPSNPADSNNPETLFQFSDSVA
# Chain of Serine/threonine-protein phosphatase PP1-alpha catalytic subunit (Homo sapiens) (P62136 whole entry, looked up): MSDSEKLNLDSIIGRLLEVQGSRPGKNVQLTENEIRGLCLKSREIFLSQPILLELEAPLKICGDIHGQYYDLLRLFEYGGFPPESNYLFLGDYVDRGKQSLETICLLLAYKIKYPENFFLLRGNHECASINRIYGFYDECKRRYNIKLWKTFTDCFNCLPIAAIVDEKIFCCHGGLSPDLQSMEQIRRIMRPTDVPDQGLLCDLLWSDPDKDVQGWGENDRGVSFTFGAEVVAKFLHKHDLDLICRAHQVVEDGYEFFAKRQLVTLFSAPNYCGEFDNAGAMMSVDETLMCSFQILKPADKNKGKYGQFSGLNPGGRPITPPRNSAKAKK
# Chain of human Protein Tyrosine Phosphatase Non-receptor Type 9 (PTPN9), PTPN9 (gene 5780) (P43378 whole entry, looked up): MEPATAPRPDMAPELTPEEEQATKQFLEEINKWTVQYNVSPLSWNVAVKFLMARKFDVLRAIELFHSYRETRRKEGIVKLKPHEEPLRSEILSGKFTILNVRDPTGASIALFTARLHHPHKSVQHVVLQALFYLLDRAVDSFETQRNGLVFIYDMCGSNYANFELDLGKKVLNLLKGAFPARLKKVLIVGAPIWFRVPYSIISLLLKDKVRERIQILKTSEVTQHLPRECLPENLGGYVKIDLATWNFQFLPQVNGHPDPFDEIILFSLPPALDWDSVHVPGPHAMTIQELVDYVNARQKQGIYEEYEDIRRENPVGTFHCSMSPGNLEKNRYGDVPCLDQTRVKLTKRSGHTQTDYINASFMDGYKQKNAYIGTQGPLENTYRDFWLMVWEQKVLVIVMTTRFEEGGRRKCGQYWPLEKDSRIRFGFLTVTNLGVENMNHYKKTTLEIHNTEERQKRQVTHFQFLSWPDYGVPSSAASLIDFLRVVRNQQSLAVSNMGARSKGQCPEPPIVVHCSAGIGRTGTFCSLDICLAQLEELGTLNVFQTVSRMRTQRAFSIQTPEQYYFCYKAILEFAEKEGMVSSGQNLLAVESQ
smiles,measurement,setting,value
CC(C)CCCCCCc1ccc(O)cc1,outcome,[1],inactive
same,outcome,[2],inactive
same,outcome,[3],inactive
same,outcome,[4],inactive
same,outcome,[5],inactive
same,outcome,[6],inactive
same,outcome,[7],inactive
same,outcome,[8],inactive
same,outcome,[9],inactive
same,outcome,[10],inactive
CCCCC(CC)CN1C(=O)C2C3C=CC(C3)C2C1=O (centres undefined),outcome,[1],inactive
CCCN(CCC)C(=O)SCC,outcome,[11],inactive
S=C([S-])NCCNC(=S)[S-].[Mn+2],AC50,[1],2.09 µM (active)
same,outcome,[12],inactive
same,AC50,[2],16.7 µM (active)
same,AC50,[13],25 µM (active)
same,AC50,[14],25 µM (active)
same,outcome,[15],inactive
same,AC50,[5],0.831 µM (active)
same,AC50,[6],0.144 µM (active)
same,AC50,[16],0.479 µM (active)
same,AC50,[7],0.594 µM (active)
same,AC50,[8],13.8 µM (active)
same,AC50,[17],0.0035 µM (active)
same,AC50,[9],0.00231 µM (active)
same,AC50,[18],34.7 µM (active)
same,AC50,[11],0.465 µM (active)
same,AC50,[10],6.35 µM (active)
COC(=O)c1c(Cl)nn(C)c1S(=O)(=O)NC(=O)Nc1nc(OC)cc(OC)n1,outcome,[3],inactive
OB(O)O,outcome,[4],inactive
COc1nc(C)nc(NC(=O)NS(=O)(=O)c2ccccc2OCCCl)n1,AC50,[12],4.32 µM (active)
same,outcome,[17],inactive
same,outcome,[9],inactive
C[C@]12C[C@H](O)[C@H]3[C@@H](CCC4=CC(=O)CC[C@@]43C)[C@@H]1CC[C@@H]2C(=O)CO,outcome,[19],inactive
COC(=O)c1ccccc1S(=O)(=O)NC(=O)Nc1nc(OC(F)F)cc(OC(F)F)n1,outcome,[13],inactive
same,outcome,[11],inactive
CCSC(=O)N(CC(C)C)CC(C)C,outcome,[15],inactive
CCOC(=O)c1ccc(O)cc1,outcome,[3],inactive
same,outcome,[20],inactive
c1ccc2[nH]c(-c3cscn3)nc2c1,AC50,[3],11.6 µM (active)
CCCOC(=O)NCCCN(C)C,outcome,[19],inactive
same,outcome,[10],inactive
N#CSCSc1nc2ccccc2s1,outcome,[15],inactive
same,outcome,[10],inactive
C=CCOC(Cn1ccnc1)c1ccc(Cl)cc1Cl (centres undefined),AC50,[12],18.6 µM (active)
same,outcome,[2],inactive
CN(C)C(=O)Nc1ccc(Cl)c(Cl)c1,outcome,[19],inactive
same,outcome,[4],inactive
same,outcome,[10],inactive
